This is an account of results in PubChem BioAssay AID1259418 (Broad Institute, 2018).

Screen size: about 3,400 compounds; about 840 (25%) were called active. Inconclusive results (about 11%) are left out. A selection follows. Results with a measured potency or affinity are listed apart. A number with no mark means an inactive call.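 How the source made its calls: active means fitted half-maximal concentration of signal decrease at or below twice the sample's top tested concentration; inconclusive means flat curve between -70 and -30 percent, or poor fit; inactive means flat within 30 percent, signal rise, or potency above limit.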

This assay is described as follows: T. gondii growth inhibition with IFN-gamma, dose response, cell-based, ME49Luc, HeLa, luciferase, 72 h (AID 1259418). The following applies: T. gondii ME49Luc in IFN-y HeLa, hits give low values, -100% = high-dose IFN-γ control wells; at 19.5 µM unless noted.
With `CN(C)Cc1noc2c1CN(Cc1nccn1C)CC2`, the max activity is 50.1%.
For `COc1cc(NC(=O)CN2CCC3(CC2)N=C(c2cccc(C)c2)C(=O)N3)cc(OC)c1`, the max activity is -9.06% [at 2.6 µM].
The value for `Cc1ccc(-c2nc(Cn3nnc(-c4nc(-c5ccc6c(c5)OCO6)no4)c3C)c(C)o2)cc1` was 17.5% [at 0.68 µM]; that for `COc1cc(OC)cc(C(=O)N2CCC3(CC2)Nc2ccc(Cl)cc2-n2cccc23)c1` was -6.3% [at 5 µM]; that for `COc1ccccc1N1CCN(c2nc(-c3ccc(Cl)cc3)nc3ccccc23)CC1` was 8.55% [at 5 µM].
The value for `Cc1noc(C)c1C1CCCN1C(=O)Cn1nc(C(F)(F)F)cc1C` (stereo unspecified) was -9.96% [at 0.35 µM]; that for `COc1ccc(-c2nc(N3CCCCC3)c3ccccc3n2)cc1` was 24.4%.
The value for `COc1ccc(-c2nc(N3CCN(Cc4ccccc4)CC3)c3ccccc3n2)cc1` was 20.1%; that for `Clc1ccc(-c2nc(N3CCC4(CC3)OCCO4)c3ccccc3n2)cc1` was -8.6% [at 10 µM].
For the compound `COc1ccc(-c2nc(N3CCN(c4ccc(OC)cc4)CC3)c3ccccc3n2)cc1`, the max activity is 51.6%.
Under `COc1ccc(-c2nc(N3CCC(N4CCCCC4)CC3)c3ccccc3n2)cc1` stands -13.2% [at 10 µM]; under `COc1ccc(-c2nc(N3CCN(c4ccccc4)CC3)c3ccccc3n2)cc1`, 18.5%; under `COc1ccc(-c2nc(N3CCCC3)c3ccccc3n2)cc1`, -15.5% [at 2.6 µM].
Consider `COc1ccc(-c2nc(N3CCCCCC3)c3ccccc3n2)cc1`, for which the max activity is 11.2% [at 0.16 µM].
Under `CCc1ccc(C(=O)N2CCC3(CC2)Nc2cc(OC)ccc2-n2cccc23)cc1` stands 8.15% [at 0.68 µM].
For the compound `CC(=O)N1CCC(N(C)Cc2cc(C(C)(C)C)n[nH]2)CC1`, the max activity was 35.9%.
Consider `COc1ccc(-c2noc(-c3nnn(Cc4nc(-c5ccccc5OC)oc4C)c3C)n2)cc1`, for which the max activity was 15.5% [at 5 µM].
For the compound `COc1cc(OC)cc(C(=O)N2CSC[C@@H]2C(=O)NCCc2csc(-c3ccccc3)n2)c1`, the max activity is 23.7%.
Under `COc1cccc(-c2nc3c(s2)CN(S(=O)(=O)c2cc(C)cc(C)c2)CC3)c1` stands -33.8% [at 0.16 µM].
Under `COc1ccc(-c2nc3c(s2)CN(S(=O)(=O)c2cc(OC)ccc2OC)CC3)cc1` stands 28%; under `CCc1ccccc1S(=O)(=O)N1CCc2nc(-c3ccccc3)sc2C1`, 115% [at 10 µM]; under `COc1ccc(-c2nc3c(s2)CN(S(=O)(=O)c2cccc(Cl)c2C)CC3)cc1`, 10.3% [at 10 µM].
In the case of `COc1cccc(-c2nc3c(s2)CN(S(=O)(=O)c2cccc(C)c2)CC3)c1`, the max activity is -6.22% [at 2.6 µM].
The value for `COc1ccc(S(=O)(=O)N2CCc3nc(-c4cccc(OC)c4)sc3C2)cc1` was -10.4% [at 0.16 µM]; that for `CCc1ccccc1S(=O)(=O)N1CCc2nc(-c3cccc(OC)c3)sc2C1` was -7.33% [at 0.35 µM]; that for `COc1cccc(-c2nc3c(s2)CN(S(=O)(=O)c2ccccc2Cl)CC3)c1` was 5.54% [at 10 µM].
